Test results taken from PubChem BioAssay AID598 (SRMLSC, 2007).
Among all 85,000 compounds or so, about 5,100 (6%) were called active.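 How the source made its calls: active means viability at or below 40%; inactive means viability above 40%.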 The list comes from a sample in which actives are over-represented; it also holds similar structures and randomly drawn compounds.

Experiment: proliferation blockers of H69AR lung cancer cells, primary screen, cell-based, human, 86K library (AID 598);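 further: multidrug resistant small cell line overexpressing MRP-1 efflux transporter; 100% = mean luminescence of untreated control wells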
Settings: H69AR lung tumor viability, ATP luminescence, 72 h; at 10 µM; active compounds read low

Row | Structure (SMILES) | viability
1 | Cc1cccc2nc(CSc3nc4[nH]ncc4c(=O)n3-c3cccc(Cl)c3)cc(=O)n12 | 41.8% (inactive)
2 | CCOc1ccc(CN(Cc2ccco2)S(=O)(=O)c2ccc(-n3cnnn3)c(OC)c2)cc1 | 66.6% (inactive)
3 | N#CCSc1nc2c(c(=O)n1Cc1ccccc1)C1(CCCC1)Cc1ccccc1-2 | 80.7% (inactive)
4 | CCOC(=O)C1CCCN(C(=O)CN(c2ccc(OC)cc2)S(=O)(=O)c2c(C)noc2C)C1 (centres undefined) | 78.5% (inactive)
5 | Fc1ccc(N2CCN(Cc3cnc(Oc4ccc(Br)cc4)s3)CC2)cc1 | 90.4% (inactive)
6 | CC/C(O)=N\S(=O)(=O)c1ccc(N=NN(C)C)cc1 | 85.7% (inactive)
7 | Cc1sc2nc(SCC(N)=O)n(C)c(=O)c2c1C | 84.1% (inactive)
8 | Cc1ccc(S(=O)(=O)NCC(C)NS(C)(=O)=O)cc1 (centres undefined) | 95.2% (inactive)
9 | Cc1ccc(-c2nc3c(cnn3-c3ccccc3)c(=O)o2)cc1 | 79.6% (inactive)
10 | O=C(CCS(=O)(=O)c1cccc2nsnc12)N1CCN(c2ccccc2F)CC1 | 91% (inactive)
11 | O=C(O)c1ccc(COCC(F)(F)F)cc1 | 98.2% (inactive)
12 | O=C(OC1CCOC1=O)c1ccc(-c2nc3ccccc3s2)s1 (centres undefined) | 92.7% (inactive)
13 | Oc1ccc(-c2csc(Nc3cccnc3)n2)cc1 | 54.4% (inactive)
14 | CCN(CC)Cc1cc(C(C)=O)ccc1O | 98.5% (inactive)
15 | Cc1cc2nnc(SCC(=O)N3CCN(c4ccccc4)CC3)n2c(N)n1 | 64.4% (inactive)
16 | O=S(=O)(O)c1nc2ccccc2n1Cc1ccc(Cl)cc1 | 86.1% (inactive)
17 | Cc1ccc(S(=O)(=O)N(C)C2(C)CCS(=O)(=O)C2)cc1 (centres undefined) | 109% (inactive)
18 | Cc1ccccc1-c1nnc(SCC(=O)NCc2ccc3c(c2)OCO3)n1C | 91.1% (inactive)
19 | C=C(Cl)COC(=O)C1C2C=CC(C2)C1C(=O)O (centres undefined) | 101% (inactive)
20 | Cc1ccc(CNC(=O)COc2ccc(S(=O)(=O)NC(C)C)cc2)cc1 | 98.1% (inactive)
21 | Cc1ccc(-n2c(CNc3ccc(F)cc3)nnc2SCC(=O)N2CCOCC2)cc1 | 92% (inactive)
22 | Cc1cccc(-c2nc3c(c(SCC(=O)N4CCOCC4)n2)CCCC3)c1 | 70.3% (inactive)
23 | CCC(=O)Nc1sc(C(=O)N2CCCCC2)c(C)c1C#N | 96.9% (inactive)
24 | CC(Cc1cccs1)NC(=O)NC1CCCCC1 (centres undefined) | 87% (inactive)

Row | Structure (SMILES) | viability
25 | CC(C)CCNc1nc(N2CCCC2)c2c(c1C#N)CCN(C)C2 | 1.84% (active)
26 | COc1ccc(C2(CNC(=O)C(c3ccccc3)c3ccccc3)CCOCC2)cc1OC | 74.8% (inactive)
27 | COc1ccc(/C(N)=N/OC(=O)Oc2ccccc2)cc1 | 82.6% (inactive)
28 | CCn1c(SCC(=O)Nc2cccc(F)c2)nnc1-c1cc2cc(Br)ccc2o1 | 34.7% (active)
29 | CCCCCc1ccc(-c2ccc(C(=O)O)cc2)nc1 | 35.7% (active)
30 | CCN(CC)S(=O)(=O)c1cccc(C(=O)Nc2ccccc2)c1 | 38.5% (active)
31 | Cc1cccc(NC(=O)CN2CCCN(S(=O)(=O)c3ccc(Br)s3)CC2)c1 | 35.9% (active)
32 | COc1cc(OC)c(-n2c(C)cc(C=O)c2C)cc1Cl | 104% (inactive)
33 | Cc1cc(C)c2[nH]c(=O)c(C(c3nnnn3Cc3ccc4c(c3)OCO4)N3CCCC3)cc2c1 (centres undefined) | 68.1% (inactive)
34 | CCOC(=O)C(C)Sc1nc2ccccc2c(=O)n1CC1CCCCC1 (centres undefined) | 82.4% (inactive)
35 | C=CCc1ccc(OCCOc2cccc(/C=N/n3cnnc3)c2)c(OC)c1 | 80.3% (inactive)
36 | O=C(Nc1ccc(-c2nnc(-c3ccccc3)o2)cc1)C1CCCO1 (centres undefined) | 86% (inactive)
37 | Cn1c(-c2ccco2)nc2cc3ccccc3cc21 | 37.4% (active)
38 | C/C(=N\NC(=O)c1ccc(C)cc1)C1C(=O)c2ccccc2C1=O | 78.5% (inactive)
39 | CCOC(=O)N1CCN(C(=O)COc2ccc(Br)cc2)CC1 | 104% (inactive)
40 | CC(=O)Oc1ccc(NC(=O)CCC2CCCCC2)c(C(=O)O)c1 | 101% (inactive)
41 | Cn1c(NN)nc2sc3c(c2c1=O)CCC3 | 96.5% (inactive)
42 | Cc1ccc(NS(=O)(=O)c2c(C)[nH]c(=O)[nH]c2=O)cc1C | 112% (inactive)
43 | CNC(=O)c1ccc2nc(NC(C)=O)sc2c1 | 99% (inactive)
44 | CCCn1c(=O)c2ccccc2n2c(SCC(=O)/C(C#N)=C(\C)N)nnc12 | 79.8% (inactive)
45 | COc1ccc(CNc2ccc3c(c2)CCC3)cc1OC | 104% (inactive)
46 | COc1ccccc1NC1=NC2(CCCC2)N=C(N)N1 | 91.5% (inactive)
47 | O=C1C=C(c2ccc(Cl)cc2)C(=O)N1Nc1ccccc1 | 1.17% (active)
48 | CC1CCc2c(nc3ncnn3c2Nc2ccc(OC(F)(F)F)cc2)C1 (centres undefined) | 69.4% (inactive)

Row | Structure (SMILES) | viability
49 | Cc1ccc2nc(-c3ccc(SCC(=O)Nc4cc(C)on4)nc3)[nH]c2c1 | 10.7% (active)
50 | COc1ccc(NC(=O)C(CC(C)C)NS(=O)(=O)c2ccc3c(c2)CCN3C(C)=O)cc1OC (centres undefined) | 90.6% (inactive)
51 | O=C(Cc1ccc(-n2c(=O)c3sccc3n(Cc3ccc(F)cc3)c2=O)cc1)NCc1ccco1 | 51% (inactive)
52 | CCCn1nnc(NC(=O)COc2ccc(CC)cc2)n1 | 95.5% (inactive)
53 | CC(C)c1ccc(-c2noc(C3CCCN(S(C)(=O)=O)C3)n2)cc1 (centres undefined) | 106% (inactive)
54 | CCOC(=O)C(=O)Nc1nc(-c2ccccc2)c(CC)s1 | 103% (inactive)
55 | CC(C)OC(=O)c1c(NC(=O)c2ccco2)sc2c1CCCC2 | 109% (inactive)
56 | Cc1ccc(S(=O)(=O)Oc2ccc(/C=N/NC(=O)c3c(Cl)cnn3C)cc2)cc1 | 79.2% (inactive)
57 | Clc1cccc(N=C2NN=C(c3ccc4c(c3)OCCO4)CS2)c1 | 1.44% (active)
58 | COc1ccc2oc(C)c(NC(C)=O)c2c1 | 97.4% (inactive)
59 | COc1cccc(NC(=O)Cc2ccc(C)cc2)c1 | 97.9% (inactive)
60 | c1ccc(Nc2nc(-c3ccncc3)cs2)nc1 | 86.7% (inactive)
61 | Cc1ccc(OCC(=O)N/N=C\c2ccco2)c(C)c1 | 93.4% (inactive)
62 | COc1ccccc1-c1nc(C#N)c(N2CCC(C(N)=O)CC2)o1 | 95.8% (inactive)
63 | O=c1onc(-c2cccs2)n1Cc1ccccc1 | 95.9% (inactive)
64 | COC(=O)NC1(C(F)(F)F)NC(=O)N(C2CCCCC2)C1=O (centres undefined) | 103% (inactive)
65 | COC(=O)C1=C(Nc2ccc(C)cc2)C=C(C)C(C(=O)OC)C1c1ccc(F)cc1 (centres undefined) | 12.1% (active)
66 | CC1(C)Cc2c(C#N)c(SCc3nc4ccccc4[nH]3)nc(N3CCOCC3)c2CO1 | 37.1% (active)
67 | Cn1c(SCC(=O)N2CCCc3ccccc32)nc2ccccc2c1=O | 62.9% (inactive)
68 | CC(C)Oc1ccc(C(=O)NC(C)(C)CO)cc1 | 106% (inactive)
69 | Cc1cccc(N2CCN(C(=O)c3cnn4c(C(F)F)cc(-c5ccccc5)nc34)CC2)c1C | 28.9% (active)
70 | COc1ccc(-c2nc(-c3ccccc3)no2)c(OC)c1 | 69.4% (inactive)
71 | Nc1nonc1-c1nc2ccccc2n1Cc1ccc(F)cc1 | 18.4% (active)
72 | N#Cc1c(NC(=O)CSc2nc3ccccc3c(=O)n2Cc2ccco2)sc2c1CCCC2 | 3.86% (active)

Row | Structure (SMILES) | viability
73 | CC(=O)Nc1ccc(NC(=O)CSCc2cnn(-c3ccccc3)c2-n2cccc2)cc1 | 87.6% (inactive)
74 | CCCCNC(=O)CCNC(=O)c1ccc(C(C)(C)C)cc1 | 102% (inactive)
75 | CCCNC(=O)N1CCN(C(=O)NCCC)CC1 | 104% (inactive)
76 | O=S(=O)(NCCc1ccccc1)c1ccccc1 | 103% (inactive)
77 | Cc1ccc(-n2c(SCC(=O)Nc3ccc4c(c3)OCO4)nnc2-c2ccccn2)cc1 | 65.9% (inactive)
78 | Cc1nc2ccc(C(=O)N3CCN(c4ccccc4)CC3)cc2s1 | 91.5% (inactive)
79 | CC(=O)c1ccc(S(=O)(=O)N2CCN(c3nc4c(C)c(C)ccc4cc3C#N)CC2)cc1 | 36% (active)
80 | COc1cccc(OCC(O)CN2CCN(CCO)CC2)c1 (centres undefined) | 96.9% (inactive)
81 | Cn1c(=N)n(CC(O)c2ccccc2)c2ccccc21 (centres undefined) | 80.7% (inactive)
82 | CC1(C)Cc2c(sc3nc(SCC(=O)NCc4ccccc4)n(-c4ccccc4)c(=O)c23)CS1 | 24.1% (active)
83 | CCc1ccc(CNC(=O)C2CCCN(c3nc4ccccc4o3)C2)cc1 (centres undefined) | 92.4% (inactive)
84 | Cc1cc(-n2nc(C)cc2C)n2nc(C)c(-c3ccccc3)c2n1 | 68.4% (inactive)
85 | COc1ccc(Nc2cc(=O)oc3ccccc23)cc1 | 18.4% (active)
86 | CC1CCC(N2CC(=O)N(Cc3ccc4c(c3)OCO4)C(c3ccc(F)cc3)C2=O)CC1 (centres undefined) | 100% (inactive)
87 | CCCCCN1CC(O)=C(c2ccccc2)C1=N | 88.7% (inactive)
88 | O=C(CSCc1ccccc1)N1CCc2ccccc21 | 84.8% (inactive)
89 | CCOC(=O)C1=C(CN2CCc3ccccc32)NC(=O)NC1c1cccc([N+](=O)[O-])c1 (centres undefined) | 16.4% (active)
90 | CC(=O)Nc1nonc1-c1nc2ccccc2n1Cc1ccccn1 | 84.4% (inactive)
91 | Cc1noc(NS(=O)(=O)c2ccc(N/C=C/C(=O)c3ccccc3)cc2)c1C | 76.1% (inactive)
92 | O=C(O)CCC(=O)NCc1ccc(C(=O)O)cc1 | 96% (inactive)
93 | O=C(OC1CCCCC1=O)c1cccc(S(=O)(=O)NCc2ccccc2)c1 (centres undefined) | 68.2% (inactive)
94 | COCCOC(=O)C1=C(C)N=c2s/c(=C\c3cccs3)c(=O)n2C1c1cccs1 (centres undefined) | 80.7% (inactive)
